DT40 TDP1 no CPT: qHTS for Inhibitors of human tyrosyl-DNA phosphodiesterase 1 (TDP1): qHTS in cells in absence of CPT; DT40 Tdp1-/- hTDP1 cells, no CPT, ATP luminescence, 48 h; Potency, µM (highest dose often 46.2 µM), without a hit: top-dose activity change, negative = growth inhibition, usual class: inhibitors; AID 686978, 2013; hit rate 15% among 420,000; note: nearly all actives have a fitted effect of over 55% in size
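Growth kinetics read by CellTiter-Glo luminescence after ≥48 hr at 37 °C. Cells: DT40 Tdp1-/- stably carrying human TDP1, 400 per well, compound exposure in the absence of CPT (DMSO vehicle).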
GCN5L2 inh: qHTS Assay for Inhibitors of GCN5L2. Potency, µM (highest dose often 58.9 µM), for inactives: at the highest dose activity change, negative = inhibition, hits mostly inhibitors. hit rate 0.21% among 390,000. GCN5L2 HAT assay, ThioGlo1 CoA-SH fluorescence. AID 504327, 2011
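Preincubate 20nM GCN5L2 with compound 15 min, RT → add 50uM ThioGlo1 + 75uM H3(1-25) + 70uM acetyl-CoA → read fluorescence 0 and 20 min. Primary qHTS; fluorescent artifacts likely.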
TDP1 inh: qHTS Assay for Inhibitors of Tyrosyl-DNA Phosphodiesterase (TDP1) | hit rate 0.28% among 350,000 | Tyrosyl-DNA phosphodiesterase 1 (Homo sapiens), Q9NUW8 | Potency, µM (highest dose often 130 µM), for inactives: top-dose activity change, negative = inhibition, usual class: inhibitors | recombinant TDP1, AlphaScreen DNA substrate cleavage | AID 485290, 2010; note: nearly all actives have a fitted effect of over 40% in size
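Enzyme-compound mixtures sat 15 min at room temperature, followed by a 5 min reaction with 15 nM final substrate and 10 min with AlphaScreen beads. Recombinant human Tdp1 was used at 1 nM final.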
PLK1 PBD inh: qHTS for Inhibitors of PLK1-PDB (polo-like kinase 1 - polo-box domain): Primary Screen; Potency, µM, inactives show max response, negative = inhibition, most hits filed as inhibitors; Serine/threonine-protein kinase PLK1 (Homo sapiens), P53350; Plk1 PBD binding of FITC phosphopeptide, fluorescence polarization; hit rate 2.8% among 360,000; note: series mostly up to about 57 µM; nearly all actives have a fitted effect of over 65% in size
DT40 TDP1 CPT: qHTS for Inhibitors of human tyrosyl-DNA phosphodiesterase 1 (TDP1): qHTS in cells in presence of CPT. chicken DT40 Tdp1-/-;hTDP1 cells + 20 nM CPT, ATP luminescence, 48 h. hit rate 12% among 420,000. AID 686979, 2013. Potency, µM (doses to about 46.2 µM), inactives show top-dose activity change, negative = growth inhibition, usual class: inhibitors; note: nearly all actives have a fitted effect of over 55% in size
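Cell growth measured by CellTiter-Glo luminescence after a minimum 48 h, 37 C compound exposure with 20 nM CPT in Tdp1-knockout DT40 cells stably expressing hTDP1, seeded 400/well; qHTS titration format.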
VDR inhibitor: Inhibitors of the vitamin D receptor (VDR): qHTS; Vitamin D3 receptor (Homo sapiens), P11473; VDR-SRC2-3 peptide fluorescence polarization, 2 h; Potency, µM, for inactives: max response, negative = inhibition, usual class: inhibitors; hit rate 0.93% among 400,000
Target sequence (P11473 whole entry, looked up): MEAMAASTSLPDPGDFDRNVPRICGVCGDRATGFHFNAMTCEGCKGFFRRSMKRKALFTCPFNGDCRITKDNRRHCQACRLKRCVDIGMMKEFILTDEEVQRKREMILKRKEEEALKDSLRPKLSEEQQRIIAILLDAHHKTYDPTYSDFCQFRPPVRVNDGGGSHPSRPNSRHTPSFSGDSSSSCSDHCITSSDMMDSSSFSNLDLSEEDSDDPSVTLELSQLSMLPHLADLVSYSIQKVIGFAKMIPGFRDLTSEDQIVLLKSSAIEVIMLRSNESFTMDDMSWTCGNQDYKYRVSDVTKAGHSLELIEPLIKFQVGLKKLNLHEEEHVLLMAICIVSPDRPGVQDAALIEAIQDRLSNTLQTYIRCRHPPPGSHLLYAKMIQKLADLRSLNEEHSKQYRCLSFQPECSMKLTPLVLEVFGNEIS
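Compounds are added to VDR with labelled SRC2-3 coactivator peptide and held 2 h at room temperature. Inhibition of the VDR–peptide interaction is then read as a change in fluorescence polarization.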
Active calls of the source: *; [ ] = remark or other dose. Shown are actives, neighbours in structure and some others; about 18% of the full set was active somewhere. Calls come from the whole dose curve; as a rule, active = well fitted curve in the direction sought with a large enough effect; inconclusive = small, poorly fitted or top-dose-only effect, or another doubt; inactive = no such curve, though single readings can be large; an effect the other way counts as inactive or inconclusive. % is set by controls: 0 for no effect and ±100 for the full control effect; potency is the fitted concentration of half-maximal effect.

For CCCN(C(=O)c1noc2c1COc1ccc(C)cc1-2)c1ccc(Cl)c(Cl)c1 the results were GCN5L2 inh -4%, TDP1 inh 4% and VDR inhibitor 16%.
CCOc1ccccc1CNC(=O)C1CCN(c2nc3ccccc3o2)CC1 was read as DT40 TDP1 no CPT inconclusive, GCN5L2 inh 0%, TDP1 inh 3%, PLK1 PBD inh -4%, DT40 TDP1 CPT 18µM* and VDR inhibitor 0%.
For CCCCN(CCCC)S(=O)(=O)c1ccc(N2CCCC2=O)c([N+](=O)[O-])c1 the results were DT40 TDP1 no CPT 21µM*, PLK1 PBD inh 15µM*, DT40 TDP1 CPT inconclusive and VDR inhibitor inconclusive.
For Cc1c(CCOC(=O)C23CC4(C)CC(C)(CC(C)(C4)C2)C3)sc[n+]1CC(=O)c1ccccc1 the results were DT40 TDP1 no CPT inconclusive, GCN5L2 inh -12%, TDP1 inh 5%, PLK1 PBD inh -7%, DT40 TDP1 CPT inconclusive and VDR inhibitor -19%.
Screening CCCCCCSc1ccc([C@H]2N[C@@](CC(C)C)(C(=O)OC)[C@H]3C(=O)N(C)C(=O)[C@@H]23)cc1 returned DT40 TDP1 no CPT inconclusive, GCN5L2 inh -24%, TDP1 inh -1%, PLK1 PBD inh -25%, DT40 TDP1 CPT inconclusive and VDR inhibitor -12%.
Screening COc1cccc(-c2csc(N3CCN(C(=O)Nc4ccc(Cl)cc4)CC3)n2)c1 returned DT40 TDP1 no CPT inconclusive, GCN5L2 inh inconclusive, TDP1 inh 7%, PLK1 PBD inh 4%, DT40 TDP1 CPT inconclusive and VDR inhibitor -9%.
`COc1cc2c(cc1NC(=O)C(c1ccccc1)c1ccccc1)CCCC2` gave DT40 TDP1 no CPT 12µM*, GCN5L2 inh -9%, TDP1 inh -6%, PLK1 PBD inh 0%, DT40 TDP1 CPT inconclusive and VDR inhibitor 20%.
CN(Cc1cn(Cc2ccc(Cl)cc2)nn1)C1CN(Cc2cn(Cc3ccc(Cl)cc3)nn2)S(=O)(=O)C1 (configuration not stated) was read as DT40 TDP1 no CPT 13µM*, PLK1 PBD inh -11% and DT40 TDP1 CPT 18µM*.
Cc1ccc2oc(-c3ccccc3)c(C(=O)O)c(=O)c2c1 was read as DT40 TDP1 no CPT 23µM*, GCN5L2 inh 1%, TDP1 inh 9%, PLK1 PBD inh -10%, DT40 TDP1 CPT inconclusive and VDR inhibitor 14%.
Screening COc1ccc(CN2CCN(Cc3ccccc3)C(CCO)C2)cc1OC (configuration not stated) returned DT40 TDP1 no CPT -13%, GCN5L2 inh -5%, TDP1 inh 0%, PLK1 PBD inh 7%, DT40 TDP1 CPT -30% and VDR inhibitor 3%.
For CC(=O)c1ccc(OCC(=O)Nc2nnc(C3CC3)s2)cc1 the results were DT40 TDP1 no CPT -21%, PLK1 PBD inh 7% and DT40 TDP1 CPT -30%.
COc1cc(/C=N/NC(=O)c2nonc2C)ccc1O was read as DT40 TDP1 no CPT 5%, GCN5L2 inh 0%, TDP1 inh 2%, PLK1 PBD inh 6%, DT40 TDP1 CPT -6% and VDR inhibitor 1%.
Cc1ccc(S(=O)(=O)/N=C(\N)Nc2nc(C)c3cc(C)c(C)cc3n2)cc1 was read as DT40 TDP1 no CPT inconclusive, GCN5L2 inh 0%, TDP1 inh 7%, PLK1 PBD inh -2%, DT40 TDP1 CPT 23µM* and VDR inhibitor 4%.
C/C(=N\NC(=O)Cc1ccc(Cl)cc1)c1ccccc1O was read as DT40 TDP1 no CPT 0.16µM*, GCN5L2 inh -5%, PLK1 PBD inh -7%, DT40 TDP1 CPT inconclusive and VDR inhibitor 12%.
`COc1cccc(-c2cncnc2NCc2cccs2)c1` gave DT40 TDP1 no CPT inconclusive, GCN5L2 inh -14%, DT40 TDP1 CPT inconclusive and VDR inhibitor -17%.
`CSCC[C@H](NC(=O)c1cccs1)c1nnc2ccccn12` gave DT40 TDP1 no CPT -21%, GCN5L2 inh -7%, TDP1 inh 6%, PLK1 PBD inh 5%, DT40 TDP1 CPT -2% and VDR inhibitor -2%.
CCC(=O)N(CCC(Cc1ccccc1)c1ccco1)Cc1ccco1 (configuration not stated) was read as DT40 TDP1 no CPT 15µM*, GCN5L2 inh 1%, TDP1 inh -5%, PLK1 PBD inh -1%, DT40 TDP1 CPT 18µM* and VDR inhibitor -28%.
`Cc1cccc(/C=N/n2c(-c3cc(-c4ccccc4)n[nH]3)n[nH]c2=S)c1` gave DT40 TDP1 no CPT inconclusive, GCN5L2 inh -21%, TDP1 inh 5%, PLK1 PBD inh -25%, DT40 TDP1 CPT 16µM* and VDR inhibitor -3%.
`COc1cccc(OCc2cc(C(=O)N3CCCC3c3ccccn3)no2)c1` (configuration not stated) gave DT40 TDP1 no CPT inconclusive, GCN5L2 inh -7%, TDP1 inh 3%, PLK1 PBD inh -7%, DT40 TDP1 CPT inconclusive and VDR inhibitor -12%.
Screening Cc1cc(Cl)ccc1C(=O)C1CCCN(C(=O)c2cccc(N3CCCC3=O)c2)C1 (configuration not stated) returned DT40 TDP1 no CPT inconclusive, GCN5L2 inh -3%, TDP1 inh 2%, PLK1 PBD inh 24µM*, DT40 TDP1 CPT 16µM* and VDR inhibitor inconclusive.
`Cn1cc(CN2CCC(n3nccc3NC(=O)c3ccccc3Cl)CC2)cn1` gave DT40 TDP1 no CPT -5%, GCN5L2 inh -20%, TDP1 inh 4%[56.1 µM], PLK1 PBD inh -3%, DT40 TDP1 CPT -2% and VDR inhibitor -10%.
Screening CCN(CC)CCNCC(O)(c1ccc(Cl)cc1)c1ccc(Cl)cc1 returned DT40 TDP1 no CPT 16µM*, GCN5L2 inh -10%, TDP1 inh 1%, PLK1 PBD inh -23%, DT40 TDP1 CPT inconclusive and VDR inhibitor 3%.
For O=C(COc1ccccc1)NCC(c1cccs1)S(=O)(=O)c1ccc(Cl)cc1 (configuration not stated) the results were DT40 TDP1 no CPT 23µM*, GCN5L2 inh -27%, DT40 TDP1 CPT inconclusive and VDR inhibitor 5%.

Screens deposited in PubChem BioAssay by National Center for Advancing Translational Sciences (NCATS).
